From PubChem
PP5 primary – PP5 (human) phosphatase inhibition. 320,000 compounds, 0.18% hits. P53041. purified PP5c, OMFP substrate fluorescence. inhibition, % at 6.7 µM;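 active = inhibition above the campaign's mean inhibition across all tested compounds plus 3 SD, cut at about 9.5% in these data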;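 also: 0% = DMSO only and 100% = 100 µM cantharidin control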
Mdm2 MdmX PPI – human Mdm2/MdmX binding inhibition; O15151+Q00987; SaOS-2 split-luciferase Mdm2/MdmX complementation, luminescence; inhibition, % at 8 µM; 330,000 compounds, 3% hits;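 active = inhibition of at least 50% at 8 µM in the primary screen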
PP1 inh – PP1-alpha (human) inhibition in PP5 counter-screen; 320,000 compounds, 0.9% hits; P62136; purified PP1alpha, OMFP fluorescence; AID 2235; inhibition, % at 6.7 µM;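 active = inhibition above the mean inhibition of all tested compounds plus 3 SD, computed separately for each screening campaign, cut at about 15% in these data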
CSC inhib – blocks cancer stem cells | inhibition, % at 7.5 µM | cancer stem cell-like cells viability, luminescence | AID 2717 | 300,000 compounds, 1.1% hits; in the data active = inhibition above about 75%; inconclusive = no clear call, values can overlap the other calls; tested in HMLE shEcad cells
Beta apoptosis – blocks beta cell apoptosis. INS-1E cytokine-induced death, ATP luminescence, 48 h; percent of positive-control rescue, neutral wells zero. protection from apoptosis, % (test concentration not listed). 300,000 compounds, 0.8% hits. AID 435005;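 active = Every replicate reaches about 75%, or at least half do and their mean reaches it too, limit read from the data; inconclusive = At least half of replicates reach the limit but their mean does not; inactive = Under half of replicates reach the limit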;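 also: 0% = cytokine-treated negative control wells and 100% = positive control rescue; higher means more ATP so stronger rescue from cytokine killing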
Calb FLC – C. albicans growth modulation with fluconazole. C. albicans CaCi-2 (fluconazole-resistant clinical isolate) + fluconazole, Alamar Blue growth, 48 h. AID 1979. growth inhibition, % (test concentration not listed). 300,000 compounds, 0.57% hits;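 active = growth inhibition above about 58% in most replicates, limit read from the data, passing the limit was not always enough; inconclusive = exactly half the replicates above a set limit; inactive = most replicates below a set limit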;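 also: all wells also contain fluconazole at 8 µg/ml as a sub-toxic cotreatment; 0% = median of DMSO wells and 100% = median of geldanamycin control wells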
Mdm2-MdmX conf – human Mdm2/MdmX binding inhibition, confirmed; 10,000 compounds, 55% hits; inhibition, % at 8 µM; luminescent assay; shares compounds with Mdm2 MdmX PPI; AID 489028; in the data active = inhibition above about 40%
FLuc counter – full-length luciferase inhibition in Mdm2/MdmX counter-screen. shares compounds with Mdm2 MdmX PPI. inhibition, % at 8 µM. SaOS-2 full-length luciferase counterscreen, luminescence. 6,200 compounds, 77% hits;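 active = mean inhibition at 8 µM reaching about 37%, which flags the compound as non-specific, limit read from the data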;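 also: p53-null SaOS-2 cells with luciferase driven by a doxycycline-inducible promoter; compound on cells about two nights before reading with doxycycline added after day one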
An asterisk follows results filed as active; ? = inconclusive; . = no result shown; + = active, no number. Rows were chosen to be rich in hits. Some 4.9% of all compounds tested hit in one or more screens of this group.

SMILES | PP5 primary | Mdm2 MdmX PPI | PP1 inh | CSC inhib | Beta apoptosis | Calb FLC | Mdm2-MdmX conf | FLuc counter
O=C(N/N=C/c1ccncc1)c1ccc(COc2cccc3cccnc23)cc1 | -1 | 29 | 4 | 1 | -5 | -12 | . | .
C[C@H]1CN([C@@H](C)CO)C(=O)Cc2cc(NC(=O)CCC(F)(F)F)ccc2O[C@H]1CN(C)S(=O)(=O)c1ccc(F)cc1 | . | 43 | . | 45 | -8 | . | . | .
CCCn1c(N)c(C(=O)CSc2ncnc3sccc23)c(=O)n(C)c1=O | . | 7 | . | . | . | . | . | .
O=C(Nc1ccc(Cl)c([N+](=O)[O-])c1)C(Sc1ccccc1)c1ccccc1 (stereo not drawn) | 3 | 88* | 5 | -5 | 14 | -5 | 82* | 24
COc1cc(C2CC(=O)c3cnc(N4CCN(Cc5ccccc5)CC4)nc3C2)cc(OC)c1OC (stereo not drawn) | 4 | 52* | 0 | 53 | 15 | -9 | 68* | 52*
CN1CCN(c2ccccc2NC(=O)c2ccc(-c3ccc(Cl)c(Cl)c3)o2)CC1 | 4 | 58* | 7 | 90* | 30 | -4 | 23 | .
CCn1c(C)cc(C(=O)COC(=O)c2ccccc2[N+](=O)[O-])c1C | . | 96* | . | 7 | 32 | . | 96* | 53*
O=C(CC1S/C(=N/N=C/c2cccs2)NC1=O)Nc1ccc(Cl)c(Cl)c1 (stereo not drawn) | 1 | 18 | -1 | -7 | -1 | 5 | . | .
NCCCNc1nc(N)c([N+](=O)[O-])c(NC2CCCCC2)n1 | 3 | 73* | 0 | 15 | -20 | 15 | 70* | 56*
COc1ccccc1C(=O)Nc1ccccc1SC(=O)c1ccccc1OC | 3 | 63* | 4 | 58 | 29 | -2 | 40 | 90*
CSc1nc(-c2ccc(Cl)cc2)nc(N)c1C#N | 1 | 67* | -1 | -20 | 11 | 2 | 44* | 73*
O=C1/C(=C/c2cccs2)SC(=S)N1CCCC(=O)N(CCO)c1ccccc1 | 5 | 53* | 10 | -5 | -33 | -2 | 32 | .
c1ccc(-c2ccc(C3=Nn4c(nnc4-c4cccs4)SC3)cc2)cc1 | 2 | 23 | 14 | 6 | . | 14 | . | .
O=C(COC(=O)CC1CCCC1)Nc1ccc(Cl)cn1 | 1 | 20 | -3 | -9 | -6 | . | . | .
O=C(CN(C(=O)c1csnn1)c1ccccc1Cl)NC1CCCC1 | -1 | 7 | 8 | -15 | -6 | 1 | . | .
Nc1c2c(=O)oc(-c3ccccc3)cc2nn1-c1ccccc1 | 4 | -93 | -2 | 31 | -2 | -3 | . | .
COc1ccc(OCC(=O)Nc2cc(NC(=O)COc3ccc(OC)cc3)cc(C(=O)O)c2)cc1 | 1 | -4 | 3 | 1 | -2 | 35 | . | .
COc1ccc(/C=N/Nc2cc(C)nc3c(C)cccc23)cc1 | 3 | 97* | 0 | 27 | 47 | -20 | 56* | 77*
COc1ccc(CNC(=O)c2ccc(-c3ccccc3)cc2)cc1 | 2 | -43 | 4 | 3 | -3 | -7 | . | .
Cc1c(C(=O)N2CCN(CCc3ccccn3)CC2)oc2ccc(Cl)cc12 | 0 | 16 | -3 | -7 | -4 | 6 | . | .
CN1CCN(c2ccccc2NC(=O)c2ccc(-c3ccc(Br)cc3)o2)CC1 | 3 | 48 | 0 | 61 | 35 | -3 | . | .
CN1CCC2(CC1)Nc1nc(SCc3ccc(Cl)cc3)nn1C1=C2CN(C)CC1 | 2 | 53* | 2 | 4 | -7 | 5 | 34 | .
COc1ccc(N=C2NC(=O)/C(=C\c3ccco3)S2)cc1 | 1 | -2 | 0 | . | 3 | 56 | . | .
Cc1nc(NCc2ccco2)c2c(C)c(C)sc2n1 | 4 | 100* | 0 | 98* | 28 | 5 | 96* | 54*
Cc1noc(C)c1C(=O)Nc1ccc(Cl)cc1C(F)(F)F | 3 | 13 | -5 | 0 | -5 | -10 | . | .
SMILES | PP5 primary | Mdm2 MdmX PPI | PP1 inh | CSC inhib | Beta apoptosis | Calb FLC | Mdm2-MdmX conf | FLuc counter
O=C(O)c1ccc2oc(=O)c(S(=O)(=O)c3ccc(F)cc3)cc2c1 | 0 | -15 | 1 | -17 | 1 | -5 | . | .
O=C(OCN1C(=O)c2ccccc2C1=O)c1cccc(S(=O)(=O)N2CCOCC2)c1 | 3 | 24 | 1 | -12 | -11 | -3 | . | .
O=c1c(Cl)c(NCc2ccco2)cnn1C12CC3CC(CC(C3)C1)C2 | 0 | 15 | -2 | -2 | 2 | -26 | . | .
COc1ccc(/C(N)=N/OC(=O)c2ccc3c(c2)OCO3)cc1OC | 3 | 91* | 4 | . | . | 10 | 16 | .
Cc1ccccc1C(=O)N1CCN(c2ccc(NC(=O)c3cccc(OC(C)C)c3)cc2)CC1 | 3 | 53* | -2 | -6 | 11 | -1 | 45* | 55*
COC(=O)c1sccc1NC(=O)c1c(F)c(F)c(F)c(F)c1F | 2 | 75* | -2 | -6 | -2 | -14 | 21 | .
CN1CCN(C2=Cc3ccc(Cl)cc3Sc3ccc(F)cc32)CC1 | 2 | 60* | 10 | 121* | 9 | 29 | 29 | .
COc1ccc(CCN2CC(C(=O)NCc3ccc(F)cc3)CC2=O)cc1OC (stereo not drawn) | -2 | -6 | -2 | 7 | -7 | -1 | . | .
COc1cc2c(cc1OC)C(=O)N1[C@H]3c4ccccc4OC[C@@H]3[C@H](c3ccccc3)[C@]1(C)C(=O)N2 | 4 | 28 | -2 | 7 | 0 | . | . | .
O=C(NCC1CCCO1)c1c(O)c2cccc3c2n(c1=O)CC3 (stereo not drawn) | 1 | 69* | -8 | 4 | 1 | -1 | 69* | 55*
Cc1ccc(N=Nc2c(N)nn3c(N)c(C#N)c(C)nc23)cc1 | -1 | 61* | 12 | -4 | 0 | 32 | 59* | 48*
COc1ccc(-c2cc(=O)oc3c(C)c(OC(=O)c4cccs4)ccc23)cc1 | -1 | 85* | -1 | 13 | 9 | . | 47* | 33
COc1ccc(CCN2C(=O)CSC2=S)cc1OC | -1 | 85* | -1 | 25 | -32 | 24 | 84* | 40*
Cc1c(Cl)cccc1NC(=O)CSc1nccn1C | 3 | 15 | 0 | -4 | -4 | . | . | .
COc1ccc(-c2cc(C(F)(F)F)nc(-n3ccnc3C)n2)cc1 | 0 | 55* | 0 | 7 | -3 | 1 | 36 | .
CC1(C)C2CC[C@]3(C)C(CC=C4[C@@H]5C[C@@](C)(CO)[C@@H](O)C[C@]5(C(=O)O)CC[C@]43C)[C@@]2(C)CC[C@@H]1O (stereo partly drawn) | 3 | -6 | -2 | -13 | -4 | 1 | . | .
Cc1ccc(-c2cnn3c(N4CCOCC4)cc(C)nc23)cc1 | . | 64* | . | 5 | -8 | 6 | 69* | +
CCCn1c(=O)c(C(=O)NNS(=O)(=O)c2ccc(C)cc2)c(O)c2ccccc21 | 2 | 51* | 7 | 36 | 4 | -2 | 30 | 85*
